# Experimental data as given in PubChem BioAssay (NCI).
# This is part of a sample that, as a whole, favours compounds with a hit. Of some 83,000 tested, about 20% had one in any assay.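 The test compound was applied at a single concentration to cells in 96-well plates for 48 hours, and percent growth was recorded.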 Unmarked numbers belong to inactive results. Active and inactive are the calls of the source. The calls were made as follows: active = growth percent below 10; inactive = the rest.
# Tested on: K-562 leukemia
# Experiment: NCI-60 one-dose screen, 48 h (100 = growth as untreated, 0 = no growth, -100 = all killed)
# Conditions: 10 µM unless noted
row,Compound,growth
1,OCCCCc1nccc2c1[nH]c1ccccc12,79.8%
2,CCCn1nc(-c2ccccc2)c2c(-c3ccccc3)onc2c1=O,29.1%
3,Cc1cc(N(CCCNc2ccnc3cc(Cl)ccc23)Cc2ccccn2)nc(N2CCCC2)n1,9.27% (active)
4,C=C(C)[C@@H]1CC[C@]2(CN)CC[C@]3(C)[C@H](CC[C@@H]4[C@@]5(C)CCC(N)[C@@](C)(CO)[C@@H]5CC[C@]43C)[C@@H]12 (stereo partly drawn),-69.8% (active)
5,COc1ccc(-n2ncn(CCCCCCn3cnn(-c4ccc(OC)cc4)c3=O)c2=O)cc1,72.7%
6,O=C(NC1CCOCC1)c1ccc2c(c1)CN(c1ncc(Cc3cccc(-n4cccn4)c3)s1)CC2,58.7%
7,C=C(CNCCc1ccc(O)cc1)[C@@H]1CC[C@]2(COC3CCCCO3)CC[C@]3(C)[C@H](CC[C@@H]4[C@@]5(C)CCC(NCCO)C(C)(C)[C@@H]5CC[C@]43C)[C@@H]12 (stereo partly drawn),-66.1% (active)
8,Cc1c(C(=O)O[C@H]2[C@@H]3[C@H](C)CC[C@H]3[C@]3(C)O[C@@]2(C2CCCCC2)C[C@H]3OC(=O)CO)ccc2ccccc12,7.53% (active)
9,COc1ccc(Oc2nc(Nc3ccc(N4CCCCC4)nc3)ncc2NC(=O)c2cc(OC)cc(OC)c2)cc1,18.6%
10,O=C(Oc1ccc[nH]c1=O)c1cc([N+](=O)[O-])cc([N+](=O)[O-])c1,87.1%
11,Cc1cc(N2CCCCC2)nc(N(CCNc2ccnc3cc(Cl)ccc23)Cc2ccccn2)n1,7.83% (active)
12,CCCCOc1ccc(NC(=O)n2nc(N=NN(C)C)c3ccc(Cl)cc32)cc1,93.7%
13,O=C1NN(C(=O)c2ccc(O)cc2)C(c2ccccc2)=N/C1=C\c1cn(-c2ccccc2)nc1-c1ccccc1,93.7%
14,COC(=O)/C(=C\c1ccc(OC)cc1)C(=O)N1c2ccccc2Sc2ccccc21,11.1%
15,COc1ccc(Oc2nc(Nc3ccc(N4CCOCC4)nc3)ncc2NC(=O)c2cc(OC)cc(OC)c2)cc1,49.8%
16,NC(=O)c1c(NC(=O)c2ccc(C(F)(F)F)cc2Cl)sc2c1CCC(=O)C2,-11.7% (active)
17,O=C(NCCOCCOCCOCCNC(=O)c1cc2c(o1)C(=O)c1ccccc1C2=O)NC12CC3CC(CC(C3)C1)C2,7.09% (active)

row,Compound,growth
1,COC(=O)c1ccc(CSc2nnc(-c3ccncc3)o2)cc1,93.9%
2,CCCc1nc2ccccn2c1Nc1ccc(C(=O)NO)cc1,89.5%
3,Fc1ccc(Nc2ccc3cc(OCCCN4CCOCC4)ccc3n2)cc1F,-12% (active)
4,C=C1c2c(C)nn(-c3ccc(S(N)(=O)=O)cc3)c2N(C)C23CC1C1(C)c4c(C)nn(-c5ccc(S(N)(=O)=O)cc5)c4N(C)C(C)(CC12)C3 (stereo not drawn),29.9%
5,C=C1c2c(C)nn(-c3ccc(NC(C)=O)cc3)c2N(C)C23CC1C1(C)c4c(C)nn(-c5ccc(NC(C)=O)cc5)c4N(C)C(C)(CC12)C3 (stereo not drawn),14.9%
6,C[C@@H]1CC[C@@H]2[C@@H]1[C@H](OC(=O)c1ccc3ccccc3c1)[C@]1(C3CCCCC3)C[C@@H](OC(=O)CO)[C@@]2(C)O1,39.6%
7,CC(C)(C)c1ccc(C(=O)Nc2sc3c(c2C(N)=O)CCC(=O)C3)cc1,4.82% (active)
8,N=c1ccn2c(n1)OC1C(O)C(CO)OC12 (stereo not drawn),94.5%
9,NC(=Nc1ccc(N)cc1)C(N)=Nc1ccc(N)cc1,81.7%
10,COc1ccc(/C=C(\C#N)n2nnc3cc(F)c(F)cc32)c(OC)c1OC,23%
11,C=C1c2c(C)nn(-c3ccc(O)cc3)c2N(C)C23C[C@@H]1C1(C)c4c(C)nn(-c5ccc(O)cc5)c4N(C)C(C)(C[C@H]12)C3 (stereo partly drawn),18.1%
12,CSc1ccc(Cl)c(C(=O)Nc2sccc2C(N)=O)c1,110%
13,C=C1c2c(C)nn(-c3ccc(N)cc3)c2N(C)C23CC1C1(C)c4c(C)nn(-c5ccc(N)cc5)c4N(C)C(C)(CC12)C3 (stereo not drawn),42.9%
14,CC(=O)Nc1ccc2c(c1)Cc1c(F)cccc1-2,120%
15,C=C(C)[C@@H]1CC[C@]2(CNCCO)CC[C@]3(C)[C@H](CC[C@@H]4[C@@]5(C)CCC(N)[C@@](C)(CO)[C@@H]5CC[C@]43C)[C@@H]12 (stereo partly drawn),-63.2% (active)
16,Cc1cnc(Nc2ccc(OCCN3CCCC3)cc2)nc1NCc1ccco1,12.9%
